Screening data deposited in PubChem by several laboratories.
Hits are enriched below; roughly 27% of the tested compounds scored in any of these assays.
CYP2C9 activ: CYP2C9 (human) activation; P11712; recombinant CYP2C9, luciferin-H conversion, luminescence; stronger effect = higher value; factor 1 = untreated enzyme, 0 = blocked; activation factor at 5 µM; actives 1.4% (n = 96,000);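 active means activation factor of 2 or more for CYP2C9 at a 5 µM dose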
Target sequence (P11712 whole entry, looked up): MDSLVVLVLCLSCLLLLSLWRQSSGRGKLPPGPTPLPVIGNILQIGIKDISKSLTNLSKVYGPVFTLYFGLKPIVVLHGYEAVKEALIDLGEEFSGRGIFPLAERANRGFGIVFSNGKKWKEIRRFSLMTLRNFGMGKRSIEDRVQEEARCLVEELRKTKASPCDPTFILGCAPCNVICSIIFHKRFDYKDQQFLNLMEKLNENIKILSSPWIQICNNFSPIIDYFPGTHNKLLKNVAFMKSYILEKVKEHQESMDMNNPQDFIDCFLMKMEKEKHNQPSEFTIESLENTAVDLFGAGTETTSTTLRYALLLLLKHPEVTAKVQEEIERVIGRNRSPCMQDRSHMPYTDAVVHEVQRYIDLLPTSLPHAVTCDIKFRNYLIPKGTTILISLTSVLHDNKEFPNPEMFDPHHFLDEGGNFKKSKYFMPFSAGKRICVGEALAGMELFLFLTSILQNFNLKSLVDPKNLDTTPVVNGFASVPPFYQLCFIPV
CYP2C19 act: cytochrome P450 2C19 (human) activation. P33261. recombinant CYP2C19, luciferin-H EGE luminescence; stronger effect = higher value; 0 = fully inhibited enzyme, 1 = untreated enzyme. activation factor at 5 µM. 96,000 tested, under 10 active. AID 1025;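 active means activation factor of at least 2 at 5 µM in the primary screen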
sEH inh: blocks human soluble epoxide hydrolase activity. actives 0.34% (n = 91,000). P34913. recombinant human sEH enzymatic activity assay. inhibition, % at 2 µM; in the data active means inhibition above about 80%
CYP2C19 inh: human CYP2C19 inhibition; inhibition, % at 5 µM; CYP2C19 Supersomes, luciferin-H EGE luminescence, 30 min; P33261; actives 21% (n = 96,000);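 active means CYP2C19 inhibition above a set limit at 5 µM in the primary screen, cut at about 50% in these data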
sEH activator: increases human soluble epoxide hydrolase activity. P34913. purified human sEH enzymatic activity, activator screen. activation, % at 2 µM. actives 0.04% (n = 91,000); in the data active means activation above about 37%
CYP2C9 inh: blocks human cytochrome P450 2C9; P11712; CYP2C9 Supersomes, luciferin-H conversion, luminescence; inhibition, % at 5 µM; actives 20% (n = 96,000); AID 777;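 active means blocking of liver enzyme CYP2C9 beyond about 50% at 5 µM, limit read from the data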
Of the large screens only hits and unclear results are named; the others gave an inactive call.

CN1OC2C(=O)N(c3ccccc3)C(=O)C2C1c1ccc(F)cc1 (stereo not drawn)	none
CCCC1=C(C(=O)OCC)C(c2ccc(O)cc2)n2ncnc2N1 (stereo not drawn)	CYP2C9 inh 93
CC(OC(=O)C1CCN(S(=O)(=O)c2ccc(Cl)cc2)CC1)C(=O)N1CCc2ccccc21 (stereo not drawn)	CYP2C19 inh 65.7
O=C(OCc1ccc(Cl)cc1Cl)c1ccncc1	CYP2C19 inh 69
C=CCN(Cc1cccc(OC)c1OC)S(=O)(=O)N(C)C	none
COc1ccc(-n2c(SCC(=O)Nc3nccs3)nnc2-c2ccoc2C)cc1	CYP2C19 inh 75.2, CYP2C9 inh 62.4
COc1ccc(Cn2nnnc2C(c2ccncc2)N2CCOCC2)cc1 (stereo not drawn)	CYP2C19 inh 90, CYP2C9 inh 78
CCc1ccccc1NC(=O)C1CC(c2ccc(F)cc2)=NO1 (stereo not drawn)	CYP2C19 inh 83
O=C(Nc1cccc(F)c1)c1ccc2c(c1)OCO2	CYP2C19 inh 93.9, CYP2C9 inh 50.1
O=C(Cc1ccc(Br)cc1)c1ccc(O)cc1O	CYP2C19 inh 70.7, CYP2C9 inh 53.8
O=C(CSc1nc(-c2ccco2)cc(C(F)(F)F)n1)Nc1ccc2c(c1)CCC2	none
CN1CCc2nc(SCC(=O)Nc3cccc(F)c3)c(C#N)c(-c3cccs3)c2C1	CYP2C19 inh 94.6, CYP2C9 inh 100.5
Clc1ccc(-c2nnsc2SCc2ccccc2)cc1	none
CCN(CC)S(=O)(=O)c1cccc(C(=O)Oc2cccnc2)c1	none
O=S(=O)(CCSc1nc2ccccc2o1)Cc1ccccc1	none
O=C(N1CCOCC1)C1(c2ccccc2)CCCCC1	CYP2C19 inh 69
COCCn1c(C)cc(C(=O)CN2C(=O)NC3(CCCCCCC3)C2=O)c1C	CYP2C9 activ 3.9 (no result: sEH inh, sEH activator)
Cc1ccccc1CS(=O)(=O)CCC(=O)NCc1ccccn1	none
O=C1CC(C2CCCO2)C(=O)N1c1cccc(Cl)c1 (stereo not drawn)	none
CCCC1C(C#N)=C(N)Oc2n[nH]c(C(C)(C)C)c21 (stereo not drawn)	CYP2C19 inh 93, CYP2C9 inh 70 (no result: sEH inh, sEH activator)
CCC(C)NS(=O)(=O)c1ccc(-c2csnn2)s1 (stereo not drawn)	CYP2C19 inh 100
CN1CCN(c2ccc([N+](=O)[O-])cc2NC(=O)c2ccccc2Cl)CC1	none
COc1cc(NC(=O)Cc2cccs2)cc(OC)c1	CYP2C19 inh 81
CN(C)S(=O)(=O)c1ccc(S(=O)(=O)N(CC(=O)Nc2ccccc2)CC2CCCO2)cc1 (stereo not drawn)	CYP2C9 inh 90.2
CC(C)(C)NC(=O)CN(C(=O)CS(=O)CC(=O)Nc1ccc(F)cc1)c1ccc(Cl)cc1 (stereo not drawn)	none
CCC(=O)Nc1ccc(Oc2ccc3c(c2)C(=O)N(c2ccc(O)cc2)C3=O)cc1	CYP2C19 inh 77
CC(CCc1ccccc1)NC(=O)CSc1nccc(=O)[nH]1 (stereo not drawn)	none (no result: sEH inh, sEH activator)
Cc1csc(NC(=O)C2COc3ccccc3O2)n1 (stereo not drawn)	CYP2C19 inh 83.4
COc1ccc(C)cc1NC(=O)CN(C)S(=O)(=O)c1cccs1	CYP2C9 activ 2.3, CYP2C19 inh 89.3
O=C(NCCC1=CCCCC1)C1CCCN(S(=O)(=O)c2ccccc2)C1 (stereo not drawn)	sEH inh 84
CCOC(=O)c1ccc(C(=O)OCC)nc1	none
CC(C)OCC(O)CS(=O)Cc1ccccc1 (stereo not drawn)	none
N#CC1=C(SCC(=O)Nc2ccccc2)NC(=O)CC1c1ccco1 (stereo not drawn)	none (no result: CYP2C9 activ, CYP2C19 act, CYP2C19 inh, CYP2C9 inh)
O/N=C/c1cn(-c2ccccc2)nc1-c1ccc2c(c1)OCCO2	CYP2C9 inh 52.8
COC(=O)c1ccc(C(=O)OC)c(NC(=O)CSc2ccccn2)c1	none
CC(C)NC(=O)C1CCCN(S(=O)(=O)c2cccs2)C1 (stereo not drawn)	CYP2C19 inh 58
COc1ccccc1N1CCN(C(=O)c2cc(-c3cccc(Cl)c3)on2)CC1	none (no result: sEH inh, sEH activator)
CSC1=N/C(=C\c2ccccc2)C(=O)N1C	none
Cc1[nH]c2ccc(F)cc2c(=O)c1SC(F)(F)C(F)F	none
CC/C(CC(C)(C)c1ccccc1)=N\O	CYP2C19 inh 79
CC(C)(C)NS(=O)(=O)c1ccc(-c2csnn2)s1	CYP2C19 inh 93
